Among all 2,300 compounds or so, about 1,100 (48%) were called active. The set was probably picked from earlier hits. Not all results are given here. Values without a mark were called inactive.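 How the source made its calls: active means inhibition above the mean inhibition of all tested sample wells plus 3 SD (cut at about 10% in these data); inactive means the rest.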
Biological target: Luciferin 4-monooxygenase (Photinus pyralis) (UniProt P08659)
Assay: native FLuc enzyme inhibition – biochemical, luminescence, triplicate, artefact control for HSP90 inhibitor project, confirmation (AID 1847);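 further: 0% = DMSO with luciferase and 100% = wells lacking luciferase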
Details: purified native firefly luciferase, at 5.9 µM, stronger effect = higher value

Luciferin 4-monooxygenase (Photinus pyralis), sequence (P08659 whole entry, looked up): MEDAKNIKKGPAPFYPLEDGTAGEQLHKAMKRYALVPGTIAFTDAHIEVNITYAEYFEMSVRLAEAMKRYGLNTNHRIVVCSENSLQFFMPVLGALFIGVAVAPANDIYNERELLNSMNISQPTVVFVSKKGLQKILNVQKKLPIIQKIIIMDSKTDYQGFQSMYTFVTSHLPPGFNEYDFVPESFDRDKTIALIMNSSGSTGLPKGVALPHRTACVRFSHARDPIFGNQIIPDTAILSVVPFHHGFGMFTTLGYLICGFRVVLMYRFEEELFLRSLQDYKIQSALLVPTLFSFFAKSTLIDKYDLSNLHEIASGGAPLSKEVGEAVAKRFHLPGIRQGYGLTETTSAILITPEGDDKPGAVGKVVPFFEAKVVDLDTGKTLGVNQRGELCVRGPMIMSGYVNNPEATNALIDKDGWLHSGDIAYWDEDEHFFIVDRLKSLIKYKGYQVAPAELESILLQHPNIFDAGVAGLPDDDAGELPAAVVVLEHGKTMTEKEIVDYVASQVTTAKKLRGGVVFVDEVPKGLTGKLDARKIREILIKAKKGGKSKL

| SMILES | inhibition |
| --- | --- |
| C/C(=N\NC(=S)NC1CCCCC1)c1ccc(C)o1 | -11.1% |
| O=C(CN1C(=O)c2ccccc2S1(=O)=O)N1CCc2ccccc21 | -9.57% |
| COc1ccc(C(=O)Nc2ccccc2C(=O)N/N=C/c2ccccc2OC)cc1 | 43.8% (active) |
| O=C(O)c1ccc(N=NN2CCOCC2)cc1 | -12.9% |
| CCOC(=O)C1=C(c2ccc(OC)cc2)C(=O)c2ccccc2C1=O | -5.23% |
| Clc1cccc(N=C2NN=C(c3ccc4c(c3)OCCO4)CS2)c1 | 36.7% (active) |
| O=[N+]([O-])/C=C/c1ccc2c(ccn2Cc2ccccc2)c1 | 5.87% |
| Cc1csc(SCC(=O)Nc2sccc2C#N)n1 | 8.6% |
| CCCOc1ccc(C(=O)NCCc2ccccc2)cc1 | 44% (active) |
| CCCS(=O)(=O)N1CCCC(C(=O)NCCN2CCCCC2C)C1 (stereo not given) | -4.93% |
| O=C(OC1CCOC1=O)c1ccc(-c2nc3ccccc3s2)s1 (stereo not given) | 65.2% (active) |
| COc1ccc(C(=O)Nc2ccccc2C(=O)N/N=C/c2ccc(O)c(OC)c2)cc1 | 93.5% (active) |
| O=C(Nc1cccnc1)c1noc2c1CCCCC2 | 38.6% (active) |
| O=C(Nc1ccccc1C(=O)O)c1ccc(N2C(=O)C3CC=CCC3C2=O)cc1 (stereo not given) | -15.7% |
| O=C1CCC([N+](=O)[O-])C(c2ccccc2Br)N1 (stereo not given) | -7.7% |
| Cn1c(-c2ccco2)nc2cc3ccccc3cc21 | 51.4% (active) |
| CCOc1ccc(-c2nnc(-c3ccco3)o2)cc1 | 56.9% (active) |
| Cc1cccc(CCNC(=O)Cn2ncc3c([nH]c4ccc(C)cc43)c2=O)c1 | -0.53% |

| SMILES | inhibition |
| --- | --- |
| CCOc1ccc(N/C=C/C(=O)c2ccccc2)cc1 | 62.8% (active) |
| Cc1cc(C(=O)COC(=O)C2CC2)c(C)n1-c1ccc(F)cc1 | 88.4% (active) |
| CN(c1ccc2nc3ccccc3c(=O)n2n1)C1CCCCC1 | 87.3% (active) |
| Cc1nn(CC(=O)Nc2ccc(F)cc2)c(=O)c2ccccc12 | -7.73% |
| COc1ccc(Cl)cc1NC(=O)Cn1nc(-c2ccc(C)cc2)n(C)c1=S | -10.3% |
| CCc1ccc(Nc2ncc3c(n2)CC(c2ccco2)CC3=O)cc1 (stereo not given) | -15% |
| CCCCNC(=O)Nc1c(C)cc(SC#N)cc1C | -1.43% |
| CCN(CCCNC(=O)c1ccc2c(c1)NC(=O)CN2C)c1cccc(C)c1 | -5.03% |
| CCS(=O)(=O)c1cc([N+](=O)[O-])c(Sc2ccccc2N)s1 | 46% (active) |
| COc1cc(SC)ccc1C(=O)Nc1nc(C)cs1 | 90.1% (active) |
| N#C/C=C\Oc1ccc(Cl)cc1N | -7.1% |
| CCCCC(=O)Nc1nc(C)c(-c2csc(Nc3ccc(Cl)cc3)n2)s1 | -9.5% |
| CCN(CC)CCn1c(N)c(S(=O)(=O)c2ccccc2)c2nc3ccccc3nc21 | -7.93% |
| O=C(Nc1ccc2c(c1)OCCO2)C1CCCN(c2ncccn2)C1 (stereo not given) | 20.5% (active) |
| Cc1ccc(-c2cn3cc(C)ccc3n2)cc1 | 87.3% (active) |
| Cc1ccc(C(=O)O/N=C(\N)c2ccccn2)cc1Cl | 79.1% (active) |
| CCc1ccc2oc(-c3ccc(N)cc3)nc2c1 | 51% (active) |
